Experimental data: PubChem BioAssay (EPA / NIEHS)
Inconclusive results are not listed. The source made the active and inactive calls. Rule for the calls, unless noted: active = hit-call score of the fitted dose curve at least 0.9, where 1 is the maximum; inconclusive = response in the unintended direction; inactive = score below 0.9.

Molecular target: X-box-binding protein 1 (Homo sapiens) (UniProt P17861)
Assay: ATG_Xbp1_CIS: Attagene CIS-FACTORIAL HepG2 Assay for human X-box Binding Protein 1 (XBP1) (AID 2282972; active = hit-call score of the fitted dose curve at least 0.9, where 1 is the maximum; inactive = score below 0.9)
Conditions: HepG2 XBP1 cis-element reporter, Attagene multiplex; actives raise or lower the signal
In short: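 HepG2 cells transiently transfected with cis-regulated multiple reporter transcription units; endogenous transcription factor activity measured 24 hours after chemical dosing. Reporter mRNA quantified by RT-PCR, 6-FAM primer extension, HpaI digestion and capillary electrophoresis; bidirectional fitting versus DMSO.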

Sequence of X-box-binding protein 1 (Homo sapiens) (P17861 whole entry, looked up): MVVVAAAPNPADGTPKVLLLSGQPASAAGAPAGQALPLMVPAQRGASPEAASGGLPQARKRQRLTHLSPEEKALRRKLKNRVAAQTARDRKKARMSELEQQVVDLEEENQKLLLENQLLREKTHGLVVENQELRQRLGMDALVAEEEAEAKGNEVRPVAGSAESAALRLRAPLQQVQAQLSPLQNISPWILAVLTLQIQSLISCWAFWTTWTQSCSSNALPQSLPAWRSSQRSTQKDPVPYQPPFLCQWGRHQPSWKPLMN

| Structure (SMILES) | outcome | AC50 |
| --- | --- | --- |
| BrCBr | inactive | – |
| CCc1cccc(C)c1N(C(=O)CCl)[C@@H](C)COC | inactive | – |
| O=P1(NCCCl)OCCCN1CCCl (centres undefined) | inactive | – |
| CC(Cc1ccc(C(C)(C)C)cc1)CN1C[C@@H](C)O[C@@H](C)C1 (some centres undefined) | inactive | – |
| O=C(O)c1cc[c]([Hg][Cl])cc1 | – | 7.19 µM (active) |
| C[N+](C)(C)CC(=O)O | inactive | – |
| O=S(=O)(c1ccccc1)c1ccccc1 | inactive | – |
| Clc1ccc(-c2ccccc2)cc1 | inactive | – |
| CN(C)C(=O)C(c1ccccc1)c1ccccc1 | inactive | – |
| C=CCc1ccc(OC(=O)Cc2ccccc2)c(OC)c1 | inactive | – |
| O=P(O)(Oc1ccccc1)Oc1ccccc1 | inactive | – |
| CC1CCCC1.[C-]#[O+].[C-]#[O+].[C-]#[O+].[Mn] | inactive | – |
| O=C(O)COc1ccccc1 | inactive | – |
| [Cl][Sb]([Cl])[Cl] | – | 143 µM (active) |
| CCC(=O)c1ccc(Cl)cc1 | inactive | – |
| Cc1ccc(N(SC(F)(Cl)Cl)S(=O)(=O)N(C)C)cc1 | – | 17 µM (active) |
| CC1(C)CC(=O)CC(C)(C)N1[O] | inactive | – |
| SCc1ccco1 | inactive | – |
| O=CNC(N1CCN(C(NC=O)C(Cl)(Cl)Cl)CC1)C(Cl)(Cl)Cl (centres undefined) | inactive | – |
| Oc1cc(Cl)ccc1Cl | inactive | – |
| O=[N+]([O-])c1cc(C(F)(F)F)c(Cl)c([N+](=O)[O-])c1Cl | inactive | – |
| C[C@]12CCC(=O)C(O)=C1CC[C@@H]1[C@@H]2CC[C@]2(C)C(=O)CC[C@@H]12 | inactive | – |
| CSc1nc(N=[N+]=[N-])nc(NC(C)C)n1 | inactive | – |
| O=[N+]([O-])O.O=[N+]([O-])O.[Cd] | – | 1.43 µM (active) |

Molecular target: Androgen receptor (Homo sapiens) (UniProt P10275)
Sequence (P10275 whole entry, looked up): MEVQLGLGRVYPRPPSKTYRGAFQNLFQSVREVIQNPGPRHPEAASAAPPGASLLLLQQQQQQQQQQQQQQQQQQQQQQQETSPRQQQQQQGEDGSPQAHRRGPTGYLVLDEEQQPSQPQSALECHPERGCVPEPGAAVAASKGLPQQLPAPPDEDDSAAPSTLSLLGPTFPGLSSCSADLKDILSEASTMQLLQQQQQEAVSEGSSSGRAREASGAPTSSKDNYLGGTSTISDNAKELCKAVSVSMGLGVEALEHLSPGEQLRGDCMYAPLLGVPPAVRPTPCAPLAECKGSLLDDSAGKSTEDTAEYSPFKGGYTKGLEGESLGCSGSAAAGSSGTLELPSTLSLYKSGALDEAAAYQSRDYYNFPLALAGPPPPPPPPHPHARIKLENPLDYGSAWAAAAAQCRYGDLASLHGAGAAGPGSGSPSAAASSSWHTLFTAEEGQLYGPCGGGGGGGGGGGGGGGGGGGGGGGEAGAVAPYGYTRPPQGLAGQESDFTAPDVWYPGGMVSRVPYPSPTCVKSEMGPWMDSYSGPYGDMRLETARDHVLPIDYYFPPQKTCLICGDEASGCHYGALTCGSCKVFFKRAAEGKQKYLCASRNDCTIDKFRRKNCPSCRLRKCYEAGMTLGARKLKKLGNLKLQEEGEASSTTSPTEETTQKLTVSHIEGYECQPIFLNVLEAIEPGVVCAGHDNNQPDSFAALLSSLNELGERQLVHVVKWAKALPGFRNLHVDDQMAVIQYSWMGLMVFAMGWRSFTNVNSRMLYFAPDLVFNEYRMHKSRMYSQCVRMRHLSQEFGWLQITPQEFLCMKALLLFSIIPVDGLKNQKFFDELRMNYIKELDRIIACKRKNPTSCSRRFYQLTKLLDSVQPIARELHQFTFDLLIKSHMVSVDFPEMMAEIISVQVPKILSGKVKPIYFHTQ
Assay: ATG_AR_TRANS: Attagene TRANS-FACTORIAL HepG2 Assay for human Androgen Receptor (AR) (AID 2282973)
Conditions: HepG2 Attagene TRANS-FACTORIAL AR reporter transcription
In short: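 HepG2 cells transiently transfected with AR-Gal4 chimera and GAL4-UAS reporter units; chemical exposure 24 h. Reporter mRNA quantified by RT-PCR with fluorescent labelling and capillary electrophoresis; gain-of-signal fitted against DMSO.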

| Structure (SMILES) | outcome |
| --- | --- |
| O=c1[nH]c(Cl)c(Cl)cc1Cl | inactive |
| CCC(C)c1cc(C(C)(C)C)cc(-n2nc3ccccc3n2)c1O (centres undefined) | inactive |
| Nc1c(Cl)c(Cl)c(Cl)c(Cl)c1Cl | inactive |
| COC(C)(C)CCC[C@H](C)C/C=C/C(C)=C/C(=O)OC(C)C | inactive |
| SCc1ccco1 | inactive |

System: not listed separately
Assay: ATG_M_19_TRANS: Attagene TRANS-FACTORIAL HepG2 Assay for M19 Transcription Factor (Internal Marker) (AID 2282974)
Conditions: HepG2 Attagene TRANS-FACTORIAL M19 internal marker reporter
In short: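 Using RT-PCR and capillary electrophoresis, reporter mRNA from transiently transfected human HepG2 cells was quantified following 24 h exposure; activity was fitted in the positive direction against DMSO.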

| Structure (SMILES) | outcome |
| --- | --- |
| O=c1[nH]c(Cl)c(Cl)cc1Cl | inactive |
| CCC(C)c1cc(C(C)(C)C)cc(-n2nc3ccccc3n2)c1O (centres undefined) | inactive |
| COC(=O)c1ccccc1S(=O)(=O)NC(=O)Nc1nc(C)cc(C)n1 | inactive |
| N#Cc1cccc(C#N)c1 | inactive |
| O=C(O)CCCc1ccc(N(CCCl)CCCl)cc1 | inactive |
| Nc1cc(Cl)cc(Cl)c1 | inactive |
| COc1ncc(F)c2nc(S(=O)(=O)Nc3c(F)cccc3F)nn12 | inactive |
| COC(C)(C)CCC[C@H](C)C/C=C/C(C)=C/C(=O)OC(C)C | inactive |
| [CH3][Sn]([CH3])([Cl])[Cl] | inactive |
| BrCBr | inactive |
| CCc1cccc(C)c1N(C(=O)CCl)[C@@H](C)COC | inactive |
| O=P1(NCCCl)OCCCN1CCCl (centres undefined) | inactive |
| CC(Cc1ccc(C(C)(C)C)cc1)CN1C[C@@H](C)O[C@@H](C)C1 (some centres undefined) | inactive |
| C[N+](C)(C)CC(=O)O | inactive |
| O=S(=O)(c1ccccc1)c1ccccc1 | inactive |
| Clc1ccc(-c2ccccc2)cc1 | inactive |
| CN(C)C(=O)C(c1ccccc1)c1ccccc1 | inactive |
| C=CCc1ccc(OC(=O)Cc2ccccc2)c(OC)c1 | inactive |
| CC1CCCC1.[C-]#[O+].[C-]#[O+].[C-]#[O+].[Mn] | inactive |
| CC1(C)CC(=O)CC(C)(C)N1[O] | inactive |
| SCc1ccco1 | inactive |
| Oc1cc(Cl)ccc1Cl | inactive |
| C[C@]12CCC(=O)C(O)=C1CC[C@@H]1[C@@H]2CC[C@]2(C)C(=O)CC[C@@H]12 | inactive |
| CSc1nc(N=[N+]=[N-])nc(NC(C)C)n1 | inactive |
| O=[N+]([O-])O.O=[N+]([O-])O.[Cd] | inactive |
